# Test results: the supplement of paper PMC9694430
# Tests used:
# Assay in all cases: thermal shift delta Tm vs DMSO control; higher = stronger stabilization (binding)
# Details in all cases: 12.5 µM; protein concentration 2 µM
# LOC_OS01G01410-cb001 = tested on: LOC_OS01G01410-cb001
# Summary of the method: (§1)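 Purified, E. coli-expressed rice kinase domain constructs were tested by differential scanning fluorimetry in 96-well plates: 19.5 μl of 2 μM kinase in 100 mM potassium phosphate pH 7.5, 150 mM NaCl, 10% glycerol, 5 × SYPRO Orange, plus compound in DMSO. Fluorescence was read from 25°C to 95°C at 0.05°C/s. Melting temperatures came from Boltzmann fits, and the shift is the triplicate mean relative to protein with DMSO alone.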
# LOC_OS01G02750-cb003 = tested on: LOC_OS01G02750-cb003
# Summary of the method: as §1
# LOC_OS01G10900-cb004 = tested on: LOC_OS01G10900-cb004
# Summary of the method: as §1
# LOC_OS01G13800-cb001 = tested on: LOC_OS01G13800-cb001
# Summary of the method: as §1
# LOC_OS01G14860-cb001 = tested on: LOC_OS01G14860-cb001
# Summary of the method: as §1
# LOC_OS01G21960-cb002 = tested on: LOC_OS01G21960-cb002
# Summary of the method: as §1
# LOC_OS01G39600-cb002 = tested on: LOC_OS01G39600-cb002
# Summary of the method: as §1
# LOC_OS01G48390-cb002 = tested on: LOC_OS01G48390-cb002
# Summary of the method: as §1
# LOC_OS01G51400-cb002 = tested on: LOC_OS01G51400-cb002
# Summary of the method: as §1
# LOC_OS01G52050-cb004 = tested on: T1, LOC_OS01G52050-cb004
# T1 sequence (whole entry): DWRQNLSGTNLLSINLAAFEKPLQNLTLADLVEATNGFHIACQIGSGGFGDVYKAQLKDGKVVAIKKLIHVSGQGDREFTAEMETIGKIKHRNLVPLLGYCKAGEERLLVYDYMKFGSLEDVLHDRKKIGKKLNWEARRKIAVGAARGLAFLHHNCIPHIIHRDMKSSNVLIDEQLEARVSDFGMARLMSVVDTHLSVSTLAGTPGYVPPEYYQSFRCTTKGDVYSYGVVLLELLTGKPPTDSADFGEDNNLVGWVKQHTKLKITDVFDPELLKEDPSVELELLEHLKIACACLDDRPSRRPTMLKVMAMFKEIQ
# Summary of the method: as §1
# LOC_OS01G57100-cb003 = tested on: LOC_OS01G57100-cb003
# Summary of the method: as §1
# LOC_OS01G60330-cb001 = tested on: LOC_OS01G60330-cb001
# Summary of the method: as §1
# LOC_OS01G60700-cb002 = tested on: LOC_OS01G60700-cb002
# Summary of the method: as §1
# LOC_OS01G63280-cb003 = tested on: LOC_OS01G63280-cb003
# Summary of the method: as §1
# LOC_OS01G67340-cb003 = tested on: LOC_OS01G67340-cb003
# Summary of the method: as §1
# LOC_OS01G70970-cb002 = tested on: LOC_OS01G70970-cb002
# Summary of the method: as §1
# LOC_OS02G07810-cb001 = tested on: LOC_OS02G07810-cb001
# Summary of the method: as §1
# LOC_OS02G08530-cb003 = tested on: LOC_OS02G08530-cb003
# Summary of the method: as §1
# LOC_OS02G14120-cb001 = tested on: LOC_OS02G14120-cb001
# Summary of the method: as §1
# LOC_OS02G17970-cb001 = tested on: LOC_OS02G17970-cb001
# Summary of the method: as §1
Structure (SMILES),thermal shift delta Tm (LOC_OS01G01410-cb001),thermal shift delta Tm (LOC_OS01G02750-cb003),thermal shift delta Tm (LOC_OS01G10900-cb004),thermal shift delta Tm (LOC_OS01G13800-cb001),thermal shift delta Tm (LOC_OS01G14860-cb001),thermal shift delta Tm (LOC_OS01G21960-cb002),thermal shift delta Tm (LOC_OS01G39600-cb002),thermal shift delta Tm (LOC_OS01G48390-cb002),thermal shift delta Tm (LOC_OS01G51400-cb002),thermal shift delta Tm (LOC_OS01G52050-cb004),thermal shift delta Tm (LOC_OS01G57100-cb003),thermal shift delta Tm (LOC_OS01G60330-cb001),thermal shift delta Tm (LOC_OS01G60700-cb002),thermal shift delta Tm (LOC_OS01G63280-cb003),thermal shift delta Tm (LOC_OS01G67340-cb003),thermal shift delta Tm (LOC_OS01G70970-cb002),thermal shift delta Tm (LOC_OS02G07810-cb001),thermal shift delta Tm (LOC_OS02G08530-cb003),thermal shift delta Tm (LOC_OS02G14120-cb001),thermal shift delta Tm (LOC_OS02G17970-cb001)
CN1CCN(c2ccc3nc(-c4c(N)c5c(F)cccc5[nH]c4=O)[nH]c3c2)CC1 [Dovitinib (TKI258) Lactate],5.96 °C,2.78 °C,4.81 °C,1.06 °C,2.06 °C,3.87 °C,4.79 °C,3.22 °C,1.02 °C,6.95 °C,1.26 °C,14.2 °C,1.84 °C,1.58 °C,7.49 °C,8.33 °C,0.88 °C,4.27 °C,6.8 °C,2 °C
CCCCOc1c(C(=O)c2c(F)cc(C)cc2F)c[nH]c2nncc1-2,1.01 °C,0.64 °C,1.09 °C,0.41 °C,2.54 °C,1.36 °C,0.07 °C,0.94 °C,0 °C,0.38 °C,0.94 °C,0.86 °C,-0.01 °C,0.42 °C,1.31 °C,0.23 °C,0.81 °C,0.56 °C,1.75 °C,0.7 °C
COc1ncc(-c2cc(-c3ncc(CN4C[C@@H](C)O[C@@H](C)C4)o3)c3cn[nH]c3c2)cc1NS(C)(=O)=O,0.55 °C,3.05 °C,-0.41 °C,-0.09 °C,-0.11 °C,0.43 °C,0.15 °C,0.01 °C,0.34 °C,-0.19 °C,1.25 °C,1.42 °C,1.12 °C,0.17 °C,1.4 °C,0.12 °C,0.69 °C,0.78 °C,-0.2 °C,0.21 °C
COc1ccc(-c2nc(N3CCOCC3)c3sc(CN(C)c4ncc(C(=O)NO)cn4)cc3n2)cn1,0.62 °C,1.67 °C,0.67 °C,0.23 °C,0.42 °C,0.88 °C,0.28 °C,0.53 °C,0.43 °C,-0.17 °C,2.79 °C,1.04 °C,0.58 °C,0.34 °C,0.21 °C,0.21 °C,1.31 °C,0.97 °C,0.54 °C,0.14 °C
C[C@@]1(C(=O)Nc2ccc(F)nc2)CCCN1c1nc(Nc2cc(C3CC3)n[nH]2)c2cccn2n1,1.85 °C,3.65 °C,0.11 °C,0.04 °C,3.52 °C,0.38 °C,4.9 °C,1.12 °C,0.67 °C,0.49 °C,0.92 °C,-2.64 °C,0.85 °C,0.6 °C,-0.49 °C,1.02 °C,1.05 °C,0.71 °C,8.77 °C,0.26 °C
C=CC(=O)N1CCC[C@@H](n2nc(-c3ccc(Oc4ccccc4)cc3)c3c(N)ncnc32)C1,0.18 °C,0.65 °C,0.59 °C,0.2 °C,0 °C,0.24 °C,0.74 °C,0.52 °C,0.21 °C,0.5 °C,1.42 °C,1.09 °C,0.54 °C,3.76 °C,-0.23 °C,1.12 °C,0.96 °C,1.16 °C,0.34 °C,0.6 °C
COc1cc(Nc2ncc(F)c(Nc3ccc4c(n3)N(COP(=O)(O)O)C(=O)C(C)(C)O4)n2)cc(OC)c1OC [Fostamatinib (R788)],1.98 °C,-0.16 °C,0.33 °C,-0.55 °C,4.38 °C,3.63 °C,9.1 °C,0.22 °C,0.49 °C,6.23 °C,4.42 °C,6.53 °C,0.92 °C,0.09 °C,1.18 °C,3.04 °C,0.54 °C,3.76 °C,11 °C,0.23 °C
O=C(O)c1ccc2c3c1cccc3c(=O)n1c3ccccc3nc21,3.12 °C,0.97 °C,0.69 °C,0.32 °C,1.4 °C,0.71 °C,0.62 °C,0.91 °C,0 °C,1.18 °C,1.73 °C,3.73 °C,1 °C,0.76 °C,1 °C,0.87 °C,0.5 °C,0.93 °C,3.53 °C,0.44 °C
NC(=O)c1ccc(N(C(N)=O)c2c(F)cccc2F)nc1-c1ccc(F)cc1F,0.34 °C,0.53 °C,0.19 °C,-0.47 °C,-0.12 °C,0.57 °C,-1.78 °C,0.07 °C,0.14 °C,-0.21 °C,-0.23 °C,-0.16 °C,0.91 °C,-0.21 °C,-0.08 °C,0.4 °C,0.66 °C,0.7 °C,-0.49 °C,0.09 °C
CS(=O)(=O)CCNCc1ccc(-c2ccc3ncnc(Nc4ccc(OCc5cccc(F)c5)c(Cl)c4)c3c2)o1,1.42 °C,0.57 °C,-0.68 °C,0.49 °C,0.2 °C,0.5 °C,0.33 °C,0.41 °C,0.31 °C,0.63 °C,0.92 °C,1.06 °C,1.49 °C,0.35 °C,-0.49 °C,0.26 °C,1.15 °C,0.58 °C,-0.53 °C,0.69 °C
CN(C)Cc1cccc(N=C(c2ccccc2)c2c(O)[nH]c3cc(C(=O)N(C)C)ccc23)c1,-0.17 °C,0.75 °C,0.14 °C,0.49 °C,0.13 °C,0.52 °C,1.05 °C,1.46 °C,0.16 °C,0.77 °C,0.86 °C,0.56 °C,0.46 °C,0.74 °C,0.8 °C,0.24 °C,1.05 °C,0.71 °C,1.17 °C,1.25 °C
CN(C)C[C@@H]1CCn2cc(c3ccccc32)C2=C(C(=O)NC2=O)c2cn(c3ccccc23)CCO1,1.3 °C,0.71 °C,0.95 °C,1.16 °C,2.41 °C,2.83 °C,2.85 °C,0.62 °C,-0.02 °C,-0.62 °C,2.1 °C,0.51 °C,2.42 °C,0.43 °C,0.03 °C,0.53 °C,0.54 °C,1.19 °C,2.29 °C,1.69 °C
O=C1c2ccc(Nc3ccc(F)cc3F)cc2CCc2ccc(OC[C@H](O)CO)cc21 [Skepinone-L],0.24 °C,1.29 °C,1.14 °C,-0.71 °C,0.36 °C,0.57 °C,-1.35 °C,0.21 °C,-0.11 °C,0.04 °C,1.15 °C,1.18 °C,0.79 °C,0.21 °C,0.84 °C,0.42 °C,-0.07 °C,0.85 °C,0.72 °C,0.17 °C
